Screening results deposited in PubChem by The Scripps Research Institute Molecular Screening Center.
DAX1 inh-1: DAX1 (NR0B1) inhibitors, primary screen, cell-based, HEK293, Gal4-DAX1, luciferase luminescence | HEK293 Gal4-DAX1 luciferase reporter | Nuclear receptor subfamily 0 group B member 1 (Homo sapiens), P51843 | inhibition, % at 6.75 µM | AID 504766, 2011 | 0.99% of 340,000 active;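 active = inhibition above the mean over all tested compounds plus 3 SD, cut at about 4.2% in these data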;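 note: 0% = DAX1-transfected cells with DMSO and 100% = empty-vector control cells with DMSO; inhibition shows as a rise in luminescence from relieved DAX1 repression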
Target sequence (P51843 207-470 limits assumed): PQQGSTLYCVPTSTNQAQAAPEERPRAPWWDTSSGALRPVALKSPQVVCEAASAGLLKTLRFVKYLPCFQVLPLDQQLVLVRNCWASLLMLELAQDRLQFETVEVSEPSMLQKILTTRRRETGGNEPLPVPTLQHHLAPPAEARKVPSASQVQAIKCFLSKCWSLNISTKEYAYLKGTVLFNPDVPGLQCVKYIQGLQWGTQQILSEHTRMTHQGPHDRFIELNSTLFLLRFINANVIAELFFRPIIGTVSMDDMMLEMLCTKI
DAX1 inh-2: DAX1 (NR0B1) inhibitors on StAR promoter, primary screen, cell-based, luminescence, SF-1 (NR5A1), full-length DAX-1; HEK293T StAR-luciferase reporter, SF-1/DAX-1 repression relief; inhibition, % at 6.8 µM; 1.1% of 370,000 active; AID 652010, 2013;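 active = inhibition above the mean over all tested compounds plus 3 SD, cut at about 3.6% in these data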;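 note: 0% = DAX-1 cells with DMSO and 100% = cells lacking DAX-1 with DMSO; higher inhibition means more luminescence from relief of DAX-1 repression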
hgDAF-12 ag: H. glycines DAF-12 receptor agonists, primary screen, cell-based, luminescence, HEK293, GAL4 fusion, UAS-luciferase. Nuclear hormone receptor DAF-12 (Heterodera glycines), GAL4 fusion. HEK293 GAL4-hgDAF12 UAS-luciferase reporter, agonist luminescence; normalized to butyrate control. activation, % at 6.8 µM. 1.8% of 370,000 active;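 active = activation above a cutoff set at the mean of all screened compounds plus 3 SD, cut at about 10% in these data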;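 note: 0% = DMSO wells and 100% = sodium butyrate wells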
hcDAF12 agonist: H. contortus DAF-12 nuclear receptor activators, primary screen, cell-based, luminescence, HEK293, lit1-tk-luc reporter. HEK293 hcDAF-12 lit1-tk-luc reporter; 0% DMSO, 100% Δ7-dafachronic acid. activation, % at 6.8 µM. 1.4% of 370,000 active. AID 652067, 2013;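 active = activation above the mean of all tested compounds plus 3 SD, cut at about 5.5% in these data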;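 note: 100% = response to 3 µM Δ7-dafachronic acid high control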
ssDAF12 agonist: S. stercoralis DAF-12 nuclear receptor activators, primary screen, cell-based, luminescence, HEK293, GRIP1 co-expression, lit1-tk-luc; Nuclear hormone receptor DAF-12 (Strongyloides stercoralis); HEK293 ssDAF-12/GRIP1 lit1-tk-luc reporter; % of 3 µM dafachronic acid response; activation, % at 6.8 µM; 1% of 370,000 active;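 active = activation above the mean over all tested compounds plus 3 SD, cut at about 0.9% in these data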;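 note: 0% = DMSO-only wells and 100% = 3 µM delta7-dafachronic acid wells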
Numbers without * were called inactive; nt = no result shown. An excerpt weighted towards active compounds, which were near 4.1% of everything screened.

SMILES	DAX1 inh-1	DAX1 inh-2	hgDAF-12 ag	hcDAF12 agonist	ssDAF12 agonist
Cc1ccc(NC(=O)Cn2nnc3ccccc32)cc1	nt	2.4	9.5	4.6	-0.2
CC(CCN1CCC(C(O)(c2ccccc2)c2ccccc2)CC1)Oc1cccc(C(F)(F)F)c1 (stereo unspecified)	nt	0.0	1.3	6.4*	0.2
C[C@@H]1CCN(C2CC2)S(=O)(=O)c2ccc(N3CC[C@H](O)C3)cc2O1	nt	-0.1	-2.3	-1.5	-0.9
Clc1ccc(CSc2ccc(-c3ccco3)nn2)cc1	-0.1	-0.4	6.0	1.2	-0.9
COC(=O)[C@]12C[C@H](CC(=O)NCC34CC5CC(CC(C5)C3)C4)C(=O)N(Cc3ccc(Cl)cc3Cl)C1=C[C@H](C1CCCC1)O[C@@H]2C	nt	0.2	2.0	-0.6	-0.5
COC(=O)C1CN(CCO)CCS(=O)(=O)N1Cc1cccc(Cl)c1 (stereo unspecified)	nt	0.8	-2.5	0.2	-1.4
CN(C)S(=O)(=O)c1cccc(NC(=O)c2c[nH]c3ccccc23)c1	-0.7	-0.4	3.0	2.1	1.3*
CCCCCCCCNS(=O)(=O)CC1NCc2ccc(C)cc21 (stereo unspecified)	nt	0.4	1.8	1.3	-1.5
COc1ccc(N/C=C\C(=O)c2ccc3ccccc3c2)cc1	-0.7	0.0	1.5	0.1	-0.9
COc1ccc(C(=O)NC(=S)N2CCNC(=O)C2)cc1Br	3.2	-0.1	0.2	1.8	-1.4
O=C(Nc1cccc(F)c1)Nc1ccc(Cl)cn1	-0.5	1.1	4.1	2.6	-1.1
Cc1ccc(S(=O)(=O)NC(=NCC(=O)O)c2ccccc2)cc1	0.6	0.5	-3.7	-1.2	1.1*
N#C/C(=C\c1ccc(N2CCOCC2)o1)C(=O)NCC1CCCO1 (stereo unspecified)	-0.8	0.4	1.5	-1.7	12.4*
Cc1csc(NC(=O)CCC(=O)N(CC(=O)NC2CCCCC2)c2ccccc2)n1	-0.6	-0.2	-0.1	-0.9	-1.1
C=CCN1C(=O)[C@@H](CC(=O)N2CCOCC2)[C@]2(C(=O)OCC)CCCCC/C=C/12	nt	0.6	1.6	-0.9	-1.0
CCN(CC)S(=O)(=O)c1cc(C(=O)NC2CCCCC2)ccc1C	-0.6	2.0	11.0*	2.8	-0.2
Cc1cc(C(=O)NN)c(C)o1	6.2*	0.9	5.2	1.4	-0.9
FC(F)(F)c1nnc2c(Sc3ccccc3)nc3ccccc3n12	0.0	0.5	5.6	4.1	-0.4
CC(C)Sc1nnc(NC(=O)c2ccco2)s1	1.3	2.4	8.1	0.0	1.8*
O=C1CCC2(CCC(c3ccccc3)CC2)N1CCO (stereo unspecified)	nt	-0.8	0.9	-1.5	-1.2
O=C(Nc1ccc2c(c1)OCO2)c1c(Cl)nc2sccn12	3.4	1.9	8.8	5.9*	-0.2
Clc1c(-c2ccccc2)nc2ccccn12	2.0	1.9	8.1	4.4	1.6*
C=C(C)Cn1c(SCC(=O)N/N=C/c2c(O)ccc3ccccc23)nc2ccccc2c1=O	0.7	-0.1	-0.1	6.0*	0.6
Cn1cccc1C(=O)N1CCN(S(=O)(=O)c2ccc(F)cc2)CC1	nt	-1.1	-0.4	-2.1	-0.3
CC(=O)Nc1ccc(C=NNc2ccc(S(=O)(=O)Nc3ccccc3C(=O)O)cc2[N+](=O)[O-])cc1	0.6	0.5	-1.0	-0.5	-0.8
SMILES	DAX1 inh-1	DAX1 inh-2	hgDAF-12 ag	hcDAF12 agonist	ssDAF12 agonist
C/C(=N\NC(=O)c1cccc(C)c1)c1cccc(NC(=O)c2ccco2)c1	2.3	-0.1	8.4	0.8	-0.8
CN(C)/C=N/NC(=O)c1ccc(Cl)cc1	nt	-0.1	2.0	-1.0	-1.6
CCOC(=O)C1=NOC(C(C)=O)(C(=O)Nc2cc(C)cc(C)c2)C1 (stereo unspecified)	nt	-0.1	0.4	-1.1	-0.5
COC(=O)[C@H](C(C)C)N1CCc2nnn(Cc3ccc(C)cc3)c2-c2cc(F)ccc2S1(=O)=O	nt	-1.1	-2.1	-2.7	-2.0
O=S(=O)(c1ccc(C(F)(F)F)cc1)N1CCCc2nc(-c3ccccc3)ccc21	nt	-0.8	1.4	0.7	0.3
CSCCC(NC(=O)c1ccco1)C(=O)Nc1ccc(C)cn1 (stereo unspecified)	3.1	3.8*	1.8	2.7	-0.3
O=C(Nc1nc2cc3c(cc2s1)OCCO3)c1ccco1	-4.8	-8.3	-11.8	-4.9	-1.9
CC1CCCCC1=NNC(=O)c1ccccc1 (stereo unspecified)	5.9*	4.1*	10.2	2.1	0.3
O=C(O)c1ccc(-n2c(-c3cc(C4CC4)[nH]n3)n[nH]c2=S)cc1	4.6*	0.5	-1.1	-0.9	-1.0
COC(=O)c1sc(Nc2ccccc2)nc1C	0.7	0.9	8.1	1.8	-0.1
CC(=O)c1ccc(N=Nc2c(C)[nH][nH]c2=O)cc1	5.5*	-0.5	0.1	-0.1	-1.4
COC(=O)[C@]12C[C@H](CC(=O)NCC3CCCCC3)C(=O)N(Cc3ccccc3)C1=C[C@H](C1CCCC1)O[C@@H]2C	nt	-0.4	-0.3	0.6	-0.1
O=C(c1cc(COc2cccc3cnccc23)on1)N1CCCC(CCCO)C1 (stereo unspecified)	-2.5	-9.0	-8.3	-5.1	-2.4
Cc1cccc(N2CCN(C(=O)c3cc4c(=O)n(C)c5ccccc5c4n3C)CC2)c1C	-0.8	1.0	-1.6	-2.5	1.9*
COc1ccc(N=C2SCC(=O)N2c2ccc(OC)cc2)cc1	-0.4	-0.5	0.2	-1.4	-1.1
CCc1cccc(NC(=O)CCc2nc(-c3cccs3)no2)c1	-0.2	-1.0	0.0	-1.3	-1.8
CC1CCN(S(=O)(=O)N2CCC(C(=O)NC(C)c3ccccc3)CC2)CC1 (stereo unspecified)	1.0	0.4	-3.2	-1.8	-1.9
CCNC(=S)N1CCC(n2cnc3ccccc32)CC1	4.6*	-0.2	-2.6	0.8	-1.5
COc1ccc(N(C(=O)c2ccco2)C(C(=O)NC2CCCC2)c2ccncc2)cc1 (stereo unspecified)	3.0	0.0	-0.9	-0.3	0.5
O=C(CNc1ccccc1)N/N=C/c1ccc([N+](=O)[O-])cc1	1.2	-0.2	3.7	-1.2	1.6*
CN(C)S(=O)(=O)c1ccc(S(=O)(=O)N2CCN(CCC#N)CC2)cc1	6.2*	-0.3	-0.8	-0.8	-1.3
CCCCNC(=O)N1CCCC1C(=O)Nc1cccc(OC)c1 (stereo unspecified)	nt	0.0	-1.9	-1.8	-1.7
